# The list is not random: actives were taken first. Their share in the collection is about 3.7%.
# BoNT F protease: inhibitors of Botulinum neurotoxin F light chain protease; Multiplex microsphere protease cleavage assay, flow cytometry; AID 588497; actives 0.22% (n = 360,000); inhibition, % at 10 µM; in the data active = inhibition above about 35%, passing the limit was not always enough; inconclusive = no clear call, values can overlap the other calls; note: plate controls were buffer without enzyme for full effect and enzyme alone for no effect
# Autofluor counter: compound fluorescence in toxin protease inhibitor counterscreen; compound autofluorescence counterscreen, microsphere flow cytometry; stronger effect = higher value; fluorescence intensity (test concentration not listed); actives 3.1% (n = 360,000); in the data active = fluorescence intensity above about 16000; inconclusive = no clear call, values can overlap the other calls
# Anthrax LF prot: anthrax lethal factor protease inhibition. inhibition, % at 10 µM. multiplex microsphere protease cleavage assay, LF. actives 0.12% (n = 360,000); note: plate controls were buffer without enzyme for full effect and enzyme alone for no effect
# Target sequence (P15917 whole entry, looked up): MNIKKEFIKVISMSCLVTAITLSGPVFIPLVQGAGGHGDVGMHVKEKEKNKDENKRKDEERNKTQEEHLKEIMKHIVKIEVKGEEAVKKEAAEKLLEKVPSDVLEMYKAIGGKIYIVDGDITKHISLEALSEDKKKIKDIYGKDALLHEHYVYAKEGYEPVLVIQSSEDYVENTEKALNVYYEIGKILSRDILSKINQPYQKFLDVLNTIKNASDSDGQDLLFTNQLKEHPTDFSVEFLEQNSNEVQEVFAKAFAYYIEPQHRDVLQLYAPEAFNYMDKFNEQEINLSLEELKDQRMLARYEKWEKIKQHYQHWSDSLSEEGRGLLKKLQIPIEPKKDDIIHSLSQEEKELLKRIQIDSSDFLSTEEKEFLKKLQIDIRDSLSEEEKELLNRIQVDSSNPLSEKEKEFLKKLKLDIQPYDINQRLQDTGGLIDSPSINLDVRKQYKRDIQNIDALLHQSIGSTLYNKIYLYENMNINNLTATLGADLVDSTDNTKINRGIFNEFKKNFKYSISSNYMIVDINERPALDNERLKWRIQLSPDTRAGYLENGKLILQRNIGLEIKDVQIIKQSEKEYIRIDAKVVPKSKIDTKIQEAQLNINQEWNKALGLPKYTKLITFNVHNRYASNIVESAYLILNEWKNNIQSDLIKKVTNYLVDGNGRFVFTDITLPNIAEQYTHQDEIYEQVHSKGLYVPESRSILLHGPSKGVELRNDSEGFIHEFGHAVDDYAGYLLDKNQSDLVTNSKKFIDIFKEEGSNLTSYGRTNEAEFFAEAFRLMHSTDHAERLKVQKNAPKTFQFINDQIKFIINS
# Vc quorum ag: quorum light induction in luxS cqsA deficient V. cholerae; V. cholerae BH1578 lux reporter, luminescence, 6 h; activation, % at 18.7 µM; actives 0.16% (n = 350,000); in the data active = activation mostly above about 9.7%, no sharp cut-off; inconclusive = no clear call, values can overlap the other calls; inactive = mostly below about 3.7%
# BJeLR lethal: kills HRASV12-expressing BJeLR cells. inhibition, % (concentration not given with the values). actives 0.17% (n = 300,000). BJeLR (HRASV12) viability, CellTiter-Glo ATP luminescence, 48 h; in the data active = inhibition above about 50%; inconclusive = no clear call, values can overlap the other calls
# BoNT-A LC inh2: inhibitors of Botulinum neurotoxin A light chain protease | multiplex microsphere protease substrate cleavage, flow cytometry | inhibition, % at 10 µM | actives 0.17% (n = 360,000) | AID 588499; note: plate controls were buffer without enzyme for full effect and enzyme alone for no effect
# * = called active by the depositor; i = inactive; ? = inconclusive; . = no result given. Cut-off read from the data, not from the text of the source, unless noted: active = inhibition above about 30%; inconclusive = no clear call, values can overlap the other calls; inactive = below that.
SMILES,BoNT F protease,Autofluor counter,Anthrax LF prot,Vc quorum ag,BJeLR lethal,BoNT-A LC inh2
COc1cc(/C=C/c2ccc3cccc(O)c3n2)cc(OC)c1OC,-2,3372,-4,-1,56*,-1
Cc1cc(S(=O)(=O)N2CCCC2)c(C)s1,-4,20695*,0,11,0,-3
CC1(Cc2ccccc2OC(F)(F)F)C(=O)Nc2c(Cl)ccc(Cl)c21 (stereo not drawn),-2,3495,-1,i,.,0
O=C(NCCCn1ccnc1)c1ccc(N2CCCCCC2)c([N+](=O)[O-])c1,-10,2530,-2,-1,71*,2
COc1ccc(NC(=O)C2Cc3c(-c4ccc5c(c4)OCO5)ccnc3O2)cc1 (stereo not drawn),-6,3553,2,-1,.,0
C=CCn1c(SCC(=O)N2CCCCCC2)nc2ccccc2c1=O,-2,5884,-2,0,-7,-1
CC1CCN(C(=O)COC(=O)c2ccc(Cl)nc2)CC1,1,5274,0,i,.,3
CC(C)(C)CC(C)(C)NC1=CC(=O)OC12CCCCC2,-8,8007,1,i,1,0
Cc1ccc(CNC(=O)CCNS(=O)(=O)c2ccc(C)cc2)cc1,?,4205,-3,-3,1,0
CC(=NNC(=S)N1CC2CCC(CC2)C1)c1cccc(C)n1,45*,2732,18,i,.,20
COc1ccc(C2CC(c3cccs3)=NN2C(=O)CCl)cc1OC (stereo not drawn),4,5047,3,0,44,1
Cc1ccccc1CSc1nnc(NC(=O)C2COc3ccccc3O2)s1 (stereo not drawn),4,20631*,-16,5,2,5
CCOc1ccc(OCC)c(NC(=O)CSc2nc3cccnc3n2C)c1,-9,2749,-3,0,3,-1
Cc1ccc(NC(=O)C(C)N2C(=O)C3C4CC(C(Br)C4Br)C3C2=O)cc1 (stereo not drawn),-3,22632*,-2,38*,-8,-1
Cc1onc(-c2ccccc2)c1C(=O)N1CCC(C)(C(=O)NS(=O)(=O)C2CC2)C1 (stereo not drawn),5,2967,-1,0,.,0
O=C(Nc1ccc(N2CCCC2)cc1)c1cccc(F)c1,-33,19303*,-14,-6,14,2
CC1CC(=O)NN=C1c1ccc(N(C)C)c([N+](=O)[O-])c1 (stereo not drawn),5,18577*,3,i,-19,3
O=C(NC(=S)Nc1nc(-c2ccc(Br)cc2)cs1)c1cccnc1,-2,23721*,-2,-1,4,-1
COc1cc(NC(=O)CSc2nc3ccccc3c(=O)n2C)ccc1NC(=O)c1ccco1,17,17911*,-12,2,-2,12
CCOc1ccc2c(S(=O)(=O)O)cccc2c1[N+](=O)[O-],-3,4018,-5,1,.,0
C=CCC(NCc1ccccc1)c1ccccc1 (stereo not drawn),2,2142,-2,-1,6,1
COC(=O)c1ccccc1NC(=O)N1CCN(C/C=C/c2ccccc2)CC1,-2,20603*,-2,-1,6,0
Cn1c(=O)c2cc(S(=O)(=O)NCCC(=O)NCCc3ccc(Cl)cc3)ccc2n(C)c1=O,-5,17176*,0,0,-13,-2
O=c1[nH]ncc(N/N=C\c2cccnc2)c1Cl,.,.,.,1,1,.
COc1ccc2nc(SCC(N)=O)[nH]c2c1,-2,22930*,-1,i,12,?
SMILES,BoNT F protease,Autofluor counter,Anthrax LF prot,Vc quorum ag,BJeLR lethal,BoNT-A LC inh2
Cc1ccc(N2CN=C3SCC(=O)N3C2)cc1C,3,2591,2,-1,-8,0
CCNc1nc(OC)nc(Oc2ccc(=O)n(-c3ccccc3)n2)n1,11,3471,2,-1,5,1
CN(Cc1nc(-c2ccccn2)no1)S(=O)(=O)c1ccc(Cl)cc1,4,21655*,1,0,6,4
COC(=O)c1cccc(S(=O)(=O)N2CCCC2)c1,2,2380,-2,i,-1,0
COc1cccc(C(=O)Nc2ccc(S(=O)(=O)NCc3ccco3)cc2)c1,0,24328*,-2,6,-9,-1
CC(C)COC(=O)N(C)C[C@@H]1OCc2cnnn2CCCC(=O)N([C@H](C)CO)C[C@H]1C,-6,3116,-11,i,.,0
Cc1ccc2nc(SCc3ccc([N+](=O)[O-])cc3)nc(C)c2c1,0,23313*,0,i,0,?
C[C@H]1CN([C@@H](C)CO)C(=O)CCCn2cc(nn2)CO[C@@H]1CN(C)C(=O)CCC(F)(F)F,-4,3543,-1,i,.,0
Cc1ccc(NC(=O)c2c(C(F)(F)F)nn(C)c2SCc2cccc(C(F)(F)F)c2)cc1C,-8,16554*,-5,i,9,-2
O=C(CN1CCCCC1)Nc1cccc(Oc2ccccc2)c1,-6,23011*,1,-3,-6,-2
Cc1ccc(C(=O)N2CCOCC2)cc1S(=O)(=O)N1CCOCC1,-8,5328,-2,-1,2,-1
CCOC(=O)COc1ccc(Oc2nc(C)cc(OC)n2)nn1,4,21448*,0,0,-3,4
Cc1cccc(NC(=O)CC2Nc3cccc4cccc(c34)NC2=O)c1 (stereo not drawn),-7,17191*,-4,i,1,?
CC(C)(C)c1cn(-c2ccc(F)cc2)c(=S)[nH]1,9,19889*,0,4,4,?
O=C(O)CCCN1C(=O)C2C3CCC(C3)C2C1=O (stereo not drawn),3,3621,0,i,.,0
NC(=O)Nc1ccc(C(=O)OCC(=O)c2c[nH]c3ccccc23)cc1,-11,3902,-2,i,.,-1
COc1ccc(N=C(C)C2C(=O)c3ccccc3C2=O)cc1,3,4512,-7,.,.,-1
C/C(Cl)=C\Cn1c(NCCc2ccccc2)nc2c1c(=O)n(C)c(=O)n2C,36*,6537,0,2,24,?
O=C(c1ccc2c(c1)OCO2)N1CCN(c2ccccn2)CC1,-2,2499,-1,0,-14,0
CCCCNc1c2c3c(cccc3n(C)c1=O)C(=O)c1ccccc1-2,50*,8728,56*,-6,-10,74*
Cc1cc(F)ccc1-c1cc(C(=O)NCc2ccco2)[nH]n1,-4,4182,-4,0,.,-1

# From PubChem
